Assay results from PubChem BioAssay.
Activity calls are given as the source filed them.

Columns and labels:
[1] = biological target: Albumin (Bos taurus) (UniProt P02769); experiment: bovine serum albumin binders on microarray, profiling panel, artefact control for SMM control protein annotation, biochemical, small-molecule microarray, Alexa647 label, 635/667 nm fluorescence (AID 1118); conditions: BSA-A647 binding, fluorescence 635 nm, higher = more signal;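 also: score merges 667 nm emission intensity and signal-to-noise per printed compound spot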
Sequence of Albumin (Bos taurus) (P02769 whole entry, looked up): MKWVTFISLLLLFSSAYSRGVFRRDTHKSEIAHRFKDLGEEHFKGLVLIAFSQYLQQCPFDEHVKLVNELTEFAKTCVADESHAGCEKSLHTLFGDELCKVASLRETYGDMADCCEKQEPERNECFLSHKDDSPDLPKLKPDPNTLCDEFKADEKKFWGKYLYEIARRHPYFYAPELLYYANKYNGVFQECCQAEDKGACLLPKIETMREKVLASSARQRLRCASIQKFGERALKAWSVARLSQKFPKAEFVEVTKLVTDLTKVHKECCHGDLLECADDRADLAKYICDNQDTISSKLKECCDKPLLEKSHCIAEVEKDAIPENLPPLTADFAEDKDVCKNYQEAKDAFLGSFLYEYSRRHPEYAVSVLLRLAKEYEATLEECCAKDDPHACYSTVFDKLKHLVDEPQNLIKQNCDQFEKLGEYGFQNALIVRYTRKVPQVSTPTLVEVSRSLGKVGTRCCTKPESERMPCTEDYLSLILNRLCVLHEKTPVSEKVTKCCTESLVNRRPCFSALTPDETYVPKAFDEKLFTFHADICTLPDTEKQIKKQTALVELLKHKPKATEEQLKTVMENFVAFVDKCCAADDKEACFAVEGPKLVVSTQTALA

[2] = small-molecule microarray binders of probe aXIP, primary screen, biochemical, NeuroSMM set, 635/667 nm fluorescence (AID 1119); conditions: higher = more signal, called active from +8 up or from −8 down;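 also: probe is the protein aXip251-270 applied at 1 µg/mL to compound-printed slides; binding of probe to printed compounds measured as 667 nm fluorescence plus signal to noise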
[3] = small-molecule binders of probe aNOTCH3, primary screen, biochemical, small-molecule microarray, 635/667 nm fluorescence (AID 1120); conditions: higher = more signal;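 also: probe is a biotin-tagged antibody raised against NOTCH3 rather than NOTCH3 protein; score merges spot fluorescence near 667 nm with spot signal to noise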
[4] = small-molecule binders of probe aNOTCH2, primary screen, biochemical, small-molecule microarray, 635/667 nm fluorescence (AID 1121); conditions: higher = more signal;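 also: score merges feature fluorescence read at 667 nm with its signal to noise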
[5] = biological target: Carbonic anhydrase 2 (Homo sapiens) (UniProt P00918); experiment: CAII small-molecule binders, profiling panel, biochemical, small-molecule microarray, Alexa647-labelled CAII (AID 1122); conditions: CAII-A647 binding fluorescence, higher = more signal
[6] = COS7 lysate on small-molecule microarray, probe aHis, 635 nm (AID 1123); conditions: COS7 cell lysate, fluorescence, higher = more signal;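 also: z-score combines 667nm fluorescence intensity with signal-to-noise per printed compound spot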
[7] = compound binding in COS7 lysate, probe aLAP1, primary screen, cell lysate, small-molecule microarray (AID 1124); conditions: probe aLAP1, fluorescence, higher = more signal;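 also: lysate comes from COS7 cells expressing LAP1 and is applied at 0.3 µg/mL; score merges spot fluorescence near 667 nm with signal-to-noise over triplicate slides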
[8] = test system: Sam68 (KHDRBS1); experiment: Sam68 small-molecule binders, primary screen, biochemical, small-molecule microarray, 635 nm fluorescence (AID 1125); conditions: small-molecule microarray binding, higher = more signal;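 also: score merges 667 nm channel intensity with signal to noise over triplicate slides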
[9] = test system: Chordin-like protein 2 (CHRDL2); experiment: CHRDL2 small-molecule binders, primary screen, biochemical, small-molecule microarray, 635 nm fluorescence (AID 1126); conditions: small-molecule microarray binding, fluorescence 635 nm; higher = more signal;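 also: printed compound slides probed with Chrdl2 protein at 4 µg/mL for 1 h at 4 C; score merges 667 nm emission intensity with signal to noise over three replicate slides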
[10] = biological target: Concanavalin-A (Canavalia ensiformis) (UniProt P02866); experiment: ConA small-molecule binders, primary screen, artefact control for SMM control protein annotation, biochemical, small-molecule microarray, Alexa647 label, 635 nm (AID 1127); conditions: ConA-A647 binding fluorescence, higher = more signal;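 also: z combines 667 nm emission intensity with signal-to-noise across three replicate slides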
Sequence of Concanavalin-A (Canavalia ensiformis) (P02866 whole entry, looked up): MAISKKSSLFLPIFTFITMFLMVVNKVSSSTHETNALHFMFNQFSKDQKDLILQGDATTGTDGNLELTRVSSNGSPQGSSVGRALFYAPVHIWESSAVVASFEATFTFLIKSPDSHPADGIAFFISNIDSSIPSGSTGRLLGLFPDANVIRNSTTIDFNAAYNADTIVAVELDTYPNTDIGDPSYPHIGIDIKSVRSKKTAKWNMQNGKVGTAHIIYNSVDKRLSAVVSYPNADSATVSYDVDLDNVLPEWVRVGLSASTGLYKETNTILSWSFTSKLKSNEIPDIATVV

[11] = anti-His antibody binders, primary screen, artefact control for SMM control protein annotation, biochemical, small-molecule microarray, 635 nm fluorescence (AID 1128); conditions: anti-His Alexa647 antibody binding, higher = more signal;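 also: score merges feature fluorescence with signal-to-noise for each printed compound spot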
[12] = test system: Human papillomavirus type 1a E7 protein (residues 1-88); experiment: HPV1a E7 small-molecule binders, primary screen, biochemical, small-molecule microarray, residues 1-88, 635 nm (AID 1129); conditions: small-molecule microarray binding, fluorescence 635 nm; higher = more signal
[13] = biological target: Focal adhesion kinase 1 (Homo sapiens) (UniProt Q05397); experiment: small-molecule microarray binders of FAK, primary screen, biochemical, 635/667 nm fluorescence, BSA, DTT (AID 1130); conditions: PTK2 binding, 635 nm fluorescence, higher = more signal;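 also: composite of spot emission at 667 nm and signal to noise over triplicate slides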
Sequence of Focal adhesion kinase 1 (Homo sapiens) (Q05397 whole entry, looked up): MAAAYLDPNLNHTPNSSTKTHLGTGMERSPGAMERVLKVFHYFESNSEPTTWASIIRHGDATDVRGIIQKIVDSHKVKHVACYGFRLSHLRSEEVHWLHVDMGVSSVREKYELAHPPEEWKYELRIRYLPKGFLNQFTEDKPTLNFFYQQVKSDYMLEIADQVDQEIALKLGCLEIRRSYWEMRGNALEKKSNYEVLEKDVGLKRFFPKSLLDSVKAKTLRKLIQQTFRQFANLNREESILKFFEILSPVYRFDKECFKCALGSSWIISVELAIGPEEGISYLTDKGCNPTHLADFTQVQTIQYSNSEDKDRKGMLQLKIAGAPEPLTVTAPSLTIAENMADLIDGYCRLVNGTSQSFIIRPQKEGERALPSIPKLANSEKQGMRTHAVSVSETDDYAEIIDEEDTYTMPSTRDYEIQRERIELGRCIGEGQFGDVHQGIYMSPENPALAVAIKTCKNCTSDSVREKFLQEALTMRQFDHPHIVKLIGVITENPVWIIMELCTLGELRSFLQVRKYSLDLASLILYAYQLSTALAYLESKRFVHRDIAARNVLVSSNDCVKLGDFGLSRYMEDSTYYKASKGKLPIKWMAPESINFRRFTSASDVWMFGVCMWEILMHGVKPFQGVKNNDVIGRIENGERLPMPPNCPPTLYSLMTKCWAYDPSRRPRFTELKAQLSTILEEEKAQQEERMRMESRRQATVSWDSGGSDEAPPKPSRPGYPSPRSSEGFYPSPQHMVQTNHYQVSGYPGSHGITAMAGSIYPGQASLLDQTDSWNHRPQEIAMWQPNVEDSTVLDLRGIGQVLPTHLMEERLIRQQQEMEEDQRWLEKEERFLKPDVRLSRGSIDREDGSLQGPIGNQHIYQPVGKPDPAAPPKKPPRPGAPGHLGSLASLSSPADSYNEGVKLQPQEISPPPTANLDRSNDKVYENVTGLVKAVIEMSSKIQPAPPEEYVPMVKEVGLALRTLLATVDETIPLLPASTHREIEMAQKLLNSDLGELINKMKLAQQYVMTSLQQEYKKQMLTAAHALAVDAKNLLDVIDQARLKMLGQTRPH

[14] = test system: Fibrinogen (Alexa647-labelled); experiment: fibrinogen binders on compound microarrays, profiling panel, artefact control for SMM control-protein annotation, biochemical, small-molecule microarray, 635/667 nm fluorescence (AID 1131); conditions: fibrinogen-A647 binding fluorescence, higher = more signal;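 also: z-score merges 667 nm fluorescence with per-spot signal-to-noise over triplicate slides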
[15] = biological target: Follistatin (Homo sapiens) (UniProt P19883); experiment: follistatin binders on small-molecule microarrays, primary screen, biochemical, small-molecule microarray, 635/667 nm fluorescence (AID 1132); conditions: FST binding, 635 nm fluorescence, higher = more signal
Sequence of Follistatin (Homo sapiens) (P19883 whole entry, looked up): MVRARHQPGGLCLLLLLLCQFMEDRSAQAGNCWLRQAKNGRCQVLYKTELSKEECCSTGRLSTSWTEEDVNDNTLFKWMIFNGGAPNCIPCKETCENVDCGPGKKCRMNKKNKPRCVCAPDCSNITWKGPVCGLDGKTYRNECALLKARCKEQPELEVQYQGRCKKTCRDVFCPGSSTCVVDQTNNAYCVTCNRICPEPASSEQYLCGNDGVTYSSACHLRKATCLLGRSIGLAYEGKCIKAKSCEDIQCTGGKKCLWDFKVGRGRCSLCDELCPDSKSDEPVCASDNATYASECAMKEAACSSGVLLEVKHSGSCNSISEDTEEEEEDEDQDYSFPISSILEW

[16] = biological target: Fibroblast growth factor 2 (Homo sapiens) (UniProt P09038); experiment: FGF2 binders on small-molecule microarrays, primary screen, biochemical, small-molecule microarray, 635/667 nm fluorescence (AID 1133); conditions: small-molecule microarray binding, FGF2, fluorescence 635/667; higher = more signal
Sequence of Fibroblast growth factor 2 (Homo sapiens) (P09038 whole entry, looked up): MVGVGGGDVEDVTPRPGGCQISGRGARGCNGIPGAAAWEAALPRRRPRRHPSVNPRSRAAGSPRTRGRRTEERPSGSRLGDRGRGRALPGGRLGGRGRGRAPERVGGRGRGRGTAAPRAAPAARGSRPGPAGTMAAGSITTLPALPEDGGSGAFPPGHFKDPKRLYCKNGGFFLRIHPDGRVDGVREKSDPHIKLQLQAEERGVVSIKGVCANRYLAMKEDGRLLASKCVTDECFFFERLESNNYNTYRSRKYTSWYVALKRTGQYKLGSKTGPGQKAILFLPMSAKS

[17] = mitochondrial membrane potential change in A549 cells, profiling panel, cell-based, JC-1 fluorescence, basal, 24 h, 100 nL (AID 1138); conditions: higher = more signal;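 also: A549 lung adenocarcinoma cells under basal conditions with no added stimulus; test concentration not given here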
[18] = test system: Lefty1; experiment: Lefty1 binders on small-molecule microarrays, primary screen, biochemical, small-molecule microarray, 635/667 nm fluorescence (AID 1139); conditions: small-molecule microarray binding, fluorescence 635/667; higher = more signal
[19] = test system: wheat germ agglutinin (Triticum aestivum), Alexa647-labelled; experiment: wheat germ agglutinin binders on compound microarrays, profiling panel, artefact control for SMM control-protein annotation, biochemical, small-molecule microarray, 635/667 nm fluorescence (AID 1140); conditions: WGA-A647 binding, 635 nm fluorescence, higher = more signal;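 also: score merges 667 nm feature emission with signal to noise over triplicate slides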
[20] = biological target: Luciferin 4-monooxygenase (Photinus pyralis) (UniProt P08659); experiment: firefly luciferase enzyme inhibitors, primary screen, biochemical, luminescence, purified enzyme, 2006 set (AID 1141); conditions: SteadyGlo luminescence, 30 min, higher = more signal, called active from +8 up or from −8 down;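 also: cell-free assay with purified firefly luciferase at 100 ng per well in PBS; test concentration not given here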
Sequence of Luciferin 4-monooxygenase (Photinus pyralis) (P08659 whole entry, looked up): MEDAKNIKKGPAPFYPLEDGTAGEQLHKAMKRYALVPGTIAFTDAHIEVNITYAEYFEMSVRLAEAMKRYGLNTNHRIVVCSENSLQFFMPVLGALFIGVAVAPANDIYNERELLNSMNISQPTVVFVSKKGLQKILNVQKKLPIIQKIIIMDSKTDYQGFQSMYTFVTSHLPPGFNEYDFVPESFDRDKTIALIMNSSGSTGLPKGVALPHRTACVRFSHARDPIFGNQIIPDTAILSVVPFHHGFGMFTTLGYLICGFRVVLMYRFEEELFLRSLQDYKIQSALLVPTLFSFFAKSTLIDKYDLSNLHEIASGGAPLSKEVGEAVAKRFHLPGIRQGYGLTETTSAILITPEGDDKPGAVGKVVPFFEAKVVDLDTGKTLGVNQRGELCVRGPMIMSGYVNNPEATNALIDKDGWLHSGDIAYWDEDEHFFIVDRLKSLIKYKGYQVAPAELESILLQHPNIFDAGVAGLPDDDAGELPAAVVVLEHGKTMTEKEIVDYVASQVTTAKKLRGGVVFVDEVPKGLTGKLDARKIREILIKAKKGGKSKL

SMILES | composite z-score [1] | composite Z-score [2] | composite z-score [3] | composite z-score [4] | composite z-score [5] | composite z-score [6] | composite z-score [7] | composite z-score [8] | composite z-score [9] | composite z-score [10] | composite z-score [11] | composite z-score [12] | composite z-score [13] | composite z-score [14] | composite z-score [15] | composite z-score [16] | z-score [17] | composite z-score [18] | composite z-score [19] | z-score [20]
CN(C)CCCCCCNC(=O)[C@@H]1C[C@@H]2C(=O)N3CCC[C@H]3C(=O)N2[C@@H]1c1cccc(OCCO)c1 | -0.694 | 0.759 (inactive) | 0.278 | -0.13 | 0.591 | 2.73 | 0.87 | 1.31 | 1.42 | 1.13 | 2.58 | 1.23 | 0.338 | 0.552 | 1.37 | 1.58 | -0.17 | 1.48 | 1.1 | -0.138 (inactive)
OCCCC1=CC(c2ccc(CN3CCCC3)cc2)N(Cc2cc3c(cc2Br)OCO3)CC1 (stereo not given) | -0.715 | -0.888 (inactive) | 0.0833 | -0.0467 | 0.0435 | -0.437 | 0.597 | -0.063 | 0.901 | 0.22 | 0.448 | 0.049 | 0.172 | 0.65 | 1.07 | 0.262 | 0.157 | 0.695 | 0.266 | 0.391 (inactive)
C=CC[C@@]1(C(=O)NCCCOC)N=C(c2ccc(OCCCO)cc2)O[C@@H]1c1ccccc1N=[N+]=[N-] | 0.896 | -0.349 (inactive) | 0.356 | -0.125 | 0.224 | 1.73 | 0.209 | 1.01 | -0.325 | 0.562 | 2.2 | 1.21 | 0.474 | 1.03 | 1.28 | 0.0912 | 1.3 | -0.115 | 0.736 | -3.67 (inactive)
Cc1ccc(S[C@]2(C(=O)NCC(F)(F)F)CC(=O)N(Cc3cc(C(F)(F)F)cc(C(F)(F)F)c3)[C@@H]2c2ccc(CO)cc2I)cc1 | 0.803 | 0.439 (inactive) | -0.291 | -0.164 | 0.14 | 0.869 | -0.0008 | -1.47 | -1.54 | -0.41 | 0.214 | -0.698 | -0.301 | -0.994 | -0.887 | -0.91 | -1.01 | -0.708 | -0.314 | 1.5 (inactive)
COc1cc2c(cc1O)C(C1CC1)N(C)CC2 (stereo not given) | 0.789 | -0.519 (inactive) | -0.257 | -0.19 | 0.902 | -0.374 | -0.308 | -0.758 | -0.778 | -1.91 | -1.19 | -2.06 | -0.532 | -1.18 | -1.09 | -0.716 | 1.32 | -1.59 | -0.413 | -0.872 (inactive)
